SKN-1 block – blocks SKN-1 activity in C. elegans. 360,000 compounds, 0.49% hits. AID 624304. inhibition, % at 21.8 µM. C. elegans VP596 Pgst-4::GFP/RFP ratio, acrylamide-induced, 24 h;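 active = interference check ratio from 0.5 to 1.5 plus GFP to RFP signal ratio inhibition reaching or exceeding a fixed threshold, cut at about 30% in these data, passing the limit was not always enough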
M1 PAM – human CHRM1 positive allosteric modulation | P11229 | CHO-K1 hM1, Fluo-8 calcium fluorescence, ACh EC20; 0% = ACh EC20, 100% = maximal ACh | activation, % at 3 µM | 360,000 compounds, 0.088% hits; in the data active = activation above about 19%, passing the limit was not always enough
Target sequence (P11229 whole entry, looked up): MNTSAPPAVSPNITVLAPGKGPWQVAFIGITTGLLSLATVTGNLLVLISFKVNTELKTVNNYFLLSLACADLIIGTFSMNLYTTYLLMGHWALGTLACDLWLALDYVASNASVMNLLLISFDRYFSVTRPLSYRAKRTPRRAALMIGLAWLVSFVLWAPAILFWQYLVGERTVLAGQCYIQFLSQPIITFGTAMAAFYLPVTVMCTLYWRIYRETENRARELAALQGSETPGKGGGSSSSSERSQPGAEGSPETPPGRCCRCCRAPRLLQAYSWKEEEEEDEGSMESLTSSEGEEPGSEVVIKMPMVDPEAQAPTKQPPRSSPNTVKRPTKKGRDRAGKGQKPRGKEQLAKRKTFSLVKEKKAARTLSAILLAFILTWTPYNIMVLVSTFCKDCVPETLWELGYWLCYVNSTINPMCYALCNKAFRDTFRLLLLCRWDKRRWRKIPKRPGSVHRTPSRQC
ATG4B inhibitor – ATG4B (human) cysteine protease inhibition; Q9Y4P1; inhibition, % at 8.33 µM; 340,000 compounds, 0.51% hits; ATG4B cleavage of LC3-PLA2, NBD-HPC fluorescence, 1 h; in the data active = inhibition above about 40%
Myeloid diff MLP – promotes myeloid progenitor differentiation; ER-HoxA9 myeloid progenitors, lysozyme-GFP differentiation, flow cytometry; calls only at 10 µM; 360,000 compounds, 1% hits; AID 624256;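 active = normalized GFP-positive differentiation at or above the plate's own cutoff, the solvent-only control mean plus 3 SD; inconclusive = no clear call, values can overlap the other calls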;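 also: cells exposed to compound for four days before flow analysis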
M1 ag – agonists of human M1 muscarinic receptor. CHO-K1 hM1, Fluo-8 calcium fluorescence, agonist mode; 0% DMSO, 100% acetylcholine EC100. AID 588814. activation, % at 3 µM. P11229. 360,000 compounds, 0.33% hits;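 active = activation above the run's mean compound activation plus 3 SD, cut at about 16% in these data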;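 also: peak over basal fluorescence ratio within a 140 s kinetic read after compound addition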
CHRM1 antagonist – blocks human M1 muscarinic receptor | 360,000 compounds, 1.3% hits | P11229 | AID 588852 | inhibition, % at 3 µM | CHO-K1 hM1, Fluo-8 calcium fluorescence, ACh EC80 antagonist;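 active = percent inhibition above its own plate's cutoff, namely the mean of that plate's compound wells plus 3 SD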;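 also: peak over basal fluorescence ratio during 140 s after agonist addition; 0% = ACh EC80 plus DMSO and 100% = DMSO alone without agonist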
* = called active by the depositor; i = inactive; ? = inconclusive; . = no result shown; + = active, no number. This is a sample that favours compounds with a hit; in the whole collection about 3.5% have one here.

SMILES	SKN-1 block	M1 PAM	ATG4B inhibitor	Myeloid diff MLP	M1 ag	CHRM1 antagonist
CCCCN(C)C(=O)c1ccc2c(c1)S(=O)(=O)c1ccccc1C2=O	7	6	9	i	0	-8
O=C(CC12CC3CC(CC(Br)(C3)C1)C2)NC1CCCC1	7	-37	-2	i	-15	55*
O=c1[nH][nH]cc1C=Nc1ccccc1Cl	4	7	7	i	-5	2
COc1ccc(C(O)c2nc(-c3ccccc3C)cs2)cc1 (stereo not drawn)	8	1	.	i	0	1
CN1CCC(N2CCN(C3CN(Cc4cn(Cc5ccc(C(F)(F)F)cc5)nn4)S(=O)(=O)C3)CC2)CC1 (stereo not drawn)	-1	.	.	i	.	.
CN(CC(=O)Nc1ccccc1Cl)C(=O)COC(=O)/C=C/c1cccc(C(F)(F)F)c1	-8	5	-14	i	-6	2
CNC(=O)/C(C#N)=C/c1c(N2CCCCCC2)nc2ccccn2c1=O	4	1	-1	+	-6	-4
CC(=O)N1CCN(C(=O)c2ccc(OC3CCN(CCc4ccccc4)CC3)cc2)CC1	3	-14	3	i	-6	37*
Cc1ccccc1CN(C)C(=O)COC(=O)c1ccc2[nH]c(C)c(C)c2c1	9	-10	21	i	-2	23
Cc1ccc(S(=O)(=O)CCC(=O)N2CCN(c3ccc([N+](=O)[O-])cc3)CC2)cc1	5	-8	0	i	-3	18
COc1ccc(C(=O)NC(=S)NNC(=O)[C@H]2C[C@@H]2c2ccccc2)cc1OC	-3	11	-3	i	19*	-13
CCCC1CCC(C(=O)Nn2c(C)nc3ccccc3c2=O)CC1 (stereo not drawn)	20	4	2	i	-4	-7
CSC1=NC2(CC(c3ccccc3)Oc3cc(O)ccc32)CC(C)(C)N1 (stereo not drawn)	43*	-12	6	i	15	2
Cc1ccccc1N(CC(=O)NCCSCc1ccccc1)S(C)(=O)=O	-14	5	-4	i	-2	-6
COc1ccc2c(c1)C(=O)N1[C@H]3c4cc(Cl)ccc4OC[C@@H]3[C@H](c3ccccc3)[C@]1(C)C(=O)N2	8	-6	8	+	-1	16
CCCCOc1ccc(C2(C)NC(=O)N(C)C2=O)cc1 (stereo not drawn)	0	1	-2	i	-5	-7
O=C(CSc1cccc[n+]1[O-])Nc1cc(Cl)ccc1[N+](=O)[O-]	3	6	-4	i	-1	-4
CCN1CCN(c2ccc(NC(=O)c3cc4ccccc4cc3OC)cc2C)CC1	22	-22	-1	i	-5	99*
CN(C)S(=O)(=O)c1cccc(NC(=O)C(c2ccccc2)c2ccccc2)c1	-3	-7	3	i	-6	6
CC1CCC(C(C)C)C(OCC(O)C[N+]2(C)CCCCC2)C1 (stereo not drawn)	14	-23	-5	i	-6	76*
O=C(CSc1nc(O)cc(=O)[nH]1)Nc1ccc2c(c1)CCC2	46*	8	-2	i	0	-5
O=C(c1cc(F)c(F)cc1Cl)N1CCN(CCc2ccccc2)CC1	11	-3	-1	i	-2	-5
Fc1c(F)c(F)c(CSc2nc3ccccc3[nH]2)c(F)c1F	-7	-3	1	i	-3	5
Cc1ccc(C2CC(c3cccs3)=NN2C(=O)CSc2nc(=O)n3cc(C)ccc3n2)cc1 (stereo not drawn)	-8	-5	-1	+	-5	8
Cc1nc2ncnn2c(C)c1Cc1cccc(C(F)(F)F)c1	-9	3	1	+	-4	-4
SMILES	SKN-1 block	M1 PAM	ATG4B inhibitor	Myeloid diff MLP	M1 ag	CHRM1 antagonist
COc1cccc(/C=C/C(=O)OCC(=O)Nc2cc(S(=O)(=O)N3CCOCC3)ccc2C)c1	-4	1	-10	i	1	-3
COc1ccc(OCCOC(=O)Nc2ccccc2)cc1	16	-1	-1	i	-4	31*
Cc1ccc(NC(=O)c2ccc(CSc3nnc(-c4ccncc4)n3C)cc2)cc1	8	4	-4	i	-4	-5
O=C(O)C1=C[C@H](c2cccs2)C[C@H](OCc2ccc(CO)cc2)O1	-17	-2	-11	i	-4	7
O=C(Nc1cccc(C(F)(F)F)c1)Nc1nnc([C@@H]2C[C@H](O)[C@@H](CO)O2)s1	-10	-8	.	i	-1	10
c1csc(CCCN2CCCCC2)c1	6	-3	-6	i	-6	-1
NC(=O)c1ccccc1NC(=O)CC12CC3CC(CC(C3)C1)C2	-6	7	-10	i	1	-14
O=C(OCc1ccccc1)N1CCC2CC1c1ccc(-c3cccc(F)c3)cc12 (stereo not drawn)	8	-1	.	i	-3	6
COc1ccc(S(=O)(=O)NCCSCc2ccco2)cc1Cl	11	22*	3	i	4	-30
CCOc1nc(N2CCOCC2)nc(N2CCOCC2)n1	-3	3	-5	+	-2	5
NC(=O)c1nsc(C(=O)N(c2ccccc2)C(C(=O)NCc2ccc(F)cc2)c2ccc(O)cc2)c1N (stereo not drawn)	2	-9	4	i	-1	27*
Cc1nn(-c2ccc(F)cc2)c2sc(C(=O)N3CCCCCC3)cc12	48*	7	11	i	-1	-6
Cc1ccccc1-c1cc2c(c3c1ccn3C)C1CCC2C1 (stereo not drawn)	14	-3	.	i	1	16
O=C1c2cc(Cl)ccc2-c2c(O)cc(Cl)cc21	-1	-15	2	i	8	36*
COC(=O)Cn1c(O)c(N=NC(=O)c2ccc3c(c2)OCO3)c2ccccc21	6	9	6	i	0	-2
O=C(Cc1cccc2ccccc12)Nc1nc(-c2cccc([N+](=O)[O-])c2)cs1	3	-1	-10	i	-7	2
CN1C(=O)[C@H]2[C@@H](c3ccc(C(F)(F)F)cc3)N[C@]3(CCCN(Cc4ccc(C(F)(F)F)cc4)C3=O)[C@H]2C1=O	13	-1	.	i	-7	-2
O=C(c1ccc(Br)o1)N1CCC(Cc2ccccc2)CC1	-4	-3	9	i	-1	3
COc1cc(NC(=O)CCNC(=O)Cn2cnc3sc4c(c3c2=O)CCCC4)cc(OC)c1OC	15	0	0	+	-11	-3
Cc1c(CCC(=O)O)c(=O)oc2cc3occ(-c4ccc(F)cc4)c3cc12	-1	3	-1	i	0	4
CC(C)C(NC(=O)C12CC3CC(CC(C3)C1)C2)C(=O)N/N=C/C1=C(N2CCOCC2)C(=C\c2ccc([N+](=O)[O-])cc2)/CC1 (stereo not drawn)	15	3	0	+	-8	-2
CCC1CCCCN1CCCNC(=O)CSc1nc2nc(C)c(Cc3ccccc3)c(C)n2n1 (stereo not drawn)	-10	-28	-5	i	-13	25*
CCCn1c(NC(=S)Nc2ccccc2)nc2ccccc21	7	1	6	i	-8	-3

Screening data from PubChem.
